Assay outcomes: PubChem, National Center for Advancing Translational Sciences (NCATS)
HPGD block: blocks human HPGD enzyme activity. purified HPGD, NADH fluorescence kinetic, PGE2 substrate. AID 894. P15428. 150,000 tested, 4.3% active. Potency, µM, most hits filed as inhibitors
Target sequence (P15428 whole entry, looked up): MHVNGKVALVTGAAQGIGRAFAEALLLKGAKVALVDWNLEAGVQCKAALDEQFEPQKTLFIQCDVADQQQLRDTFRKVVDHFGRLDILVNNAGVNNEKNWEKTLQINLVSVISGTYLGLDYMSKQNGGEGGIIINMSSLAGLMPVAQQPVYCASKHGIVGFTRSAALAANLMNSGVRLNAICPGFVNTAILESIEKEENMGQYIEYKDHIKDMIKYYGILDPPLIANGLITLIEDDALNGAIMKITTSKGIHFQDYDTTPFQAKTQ
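NADH formation kinetics: reaction with 30 uM PGE2 and 1 mM NAD+ (final), 20 nM enzyme, Tris-HCl pH 8 with Tween 20, after 15 min compound preincubation at room temperature. Fluorescence change, last versus first of five reads.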
ALDH1A1 inh: inhibitors of human aldehyde dehydrogenase 1A1 | P00352 | Purified ALDH1A1, NADH fluorescence, propionaldehyde substrate | Potency, µM (doses to about 75.3 µM), hits mostly inhibitors | 220,000 tested, 7.3% active | AID 1030
KDM4E inh: inhibitors of human JMJD2E histone demethylase. JMJD2E catalytic domain, FDH-coupled NADH fluorescence (FDH is formaldehyde dehydrogenase). B2RXH2. Potency, µM (top dose mostly 57.1 µM), actives largely listed as inhibitors. 230,000 tested, 1.6% active; also: nearly all actives have a fitted effect of over 50% in size
Target sequence (B2RXH2 1-337 limits assumed): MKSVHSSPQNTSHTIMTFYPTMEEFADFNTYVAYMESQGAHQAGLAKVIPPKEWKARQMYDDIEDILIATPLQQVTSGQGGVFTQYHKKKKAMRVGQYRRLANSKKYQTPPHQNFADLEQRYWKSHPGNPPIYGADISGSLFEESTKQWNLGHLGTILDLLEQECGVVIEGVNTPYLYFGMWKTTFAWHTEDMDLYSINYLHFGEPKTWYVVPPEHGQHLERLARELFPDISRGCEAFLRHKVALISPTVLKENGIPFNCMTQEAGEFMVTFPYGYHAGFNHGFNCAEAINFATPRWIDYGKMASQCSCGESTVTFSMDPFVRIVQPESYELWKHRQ
PNC inhibitor: blocks assembly of the perinucleolar compartment; PC3M PTB-GFP, PNC prevalence imaging, 16 h; hits give low values; activity change (PNC), negative = inhibition, % at 10 µM; 140,000 tested, 3.1% active;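 active = readout at or below -70, meaning at least 70% loss of cells showing the perinucleolar compartment, a nuclear body marking cancer cells; inconclusive = readout between -30 and a set limit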
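Compounds are pinned in duplicate onto adhered PC3M cells stably expressing GFP-tagged PTB and incubated 16 h at 37 C. Cells are then fixed, nuclei stained with Hoechst, and PNC-positive cells counted.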
Large screens that a line does not name were inactive. Most compounds without a hit are left out; they make up all but 11% or so of the library. Unless noted, calls follow the shape of the dose curve; as a rule, active = well fitted inhibition curve with a large enough effect (not every such curve was filed as active); inconclusive = small, poorly fitted or top-dose-only effect, or another doubt; inactive = no such curve, though single readings can be large or run the other way.

COc1ccccc1/C=C\C=N\n1c(-c2ccc(Cl)cc2Cl)n[nH]c1=S	HPGD block 4µM
O=C(Cc1ccc(Cl)cc1)c1c(O)cc(O)cc1O	HPGD block inconclusive (no result: PNC inhibitor)
CCSc1n[nH]c(=S)s1	ALDH1A1 inh 1.78µM, KDM4E inh 25.1µM (no result: HPGD block, PNC inhibitor)
OC[C@@H]1O[C@@H](n2cnc3c(SCc4ccccc4)ncnc32)[C@@H](O)[C@H]1O	none (no result: KDM4E inh, PNC inhibitor)
CC1CCC(C(C)C)C(OC(=O)CSc2nc(N)cc(=O)[nH]2)C1 (stereo not given)	ALDH1A1 inh 4.5µM
CCOC(=O)c1ccc(NC(=O)CSc2nc(C)cc(=O)[nH]2)cc1	HPGD block 28µM
CNC(=S)NNC(=O)c1c(C)nc2cc(C)ccn12	none (no result: HPGD block, ALDH1A1 inh, PNC inhibitor)
O=C(Nc1nc2ccc(F)cc2s1)C1CCCO1 (stereo not given)	none
O=C(C1=C(O)C(=O)N(CCN2CCOCC2)C1c1ccccn1)c1cccs1 (stereo not given)	ALDH1A1 inh 19µM, KDM4E inh inconclusive
CCOC(=O)c1c(C)n(OCc2ccccc2)c2ccc3c(no[n+]3[O-])c12	PNC inhibitor -80.0
Cc1ccc(S(=O)(=O)NCC2CCC(C(=O)NCCCOC(C)C)CC2)cc1 (stereo not given)	ALDH1A1 inh 0.71µM, PNC inhibitor inconclusive
CCCCC/C=C\C/C=C\C=C\[C@@H](O)C/C=C\CCCC(=O)O	none (no result: PNC inhibitor)
COc1cccc(CNC(=O)C2CCC(CNS(=O)(=O)c3cccc4nsnc34)CC2)c1 (stereo not given)	ALDH1A1 inh 20µM, PNC inhibitor -105.8
O=C(O)c1ccc(C(=O)O)c(C(=O)c2ccccc2)c1	KDM4E inh inconclusive
NC(=O)[C@H]1CC2(CC(c3cccc(NC(=O)[C@H]4CCC(=O)N4)c3)=NO2)CN1C(=O)c1cc([N+](=O)[O-])cc([N+](=O)[O-])c1 (stereo not given in full)	none (no result: HPGD block, ALDH1A1 inh, PNC inhibitor)
O=C(COC(=O)c1ccc2ncsc2c1)Nc1ncc(Cl)cc1Cl	KDM4E inh inconclusive, PNC inhibitor -95.1
Oc1ccc2c(c1)OC(c1ccc(O)c(O)c1)C(O)C2 (stereo not given)	ALDH1A1 inh inconclusive, KDM4E inh 16µM (no result: PNC inhibitor)
CC(C)COC[C@H](CN(Cc1ccccc1)c1ccccc1)N1CCCC1	none (no result: PNC inhibitor)
Cc1cc(S(=O)(=O)N2CCC(NC(=O)C34CC5CC(CC(C5)C3)C4)CC2)ccc1-n1cnnn1	ALDH1A1 inh inconclusive
O=c1cc(CSc2nnnn2-c2ccccc2)nc2nc[nH]n12	ALDH1A1 inh inconclusive
CCCOc1ccc(C(=O)C(c2ccccc2)N2CCOCC2)cc1 (stereo not given)	HPGD block inconclusive, ALDH1A1 inh 13µM
O=C(NCc1ccc(N2CCCC2=O)cc1)NC1CCCCC1	HPGD block 22µM
CN1CCN(Cc2nc3c(c(=O)n(C)c(=O)n3C)n2CCCc2ccccc2)CC1	ALDH1A1 inh 5.6µM
CCOC(=O)Cc1csc(-n2sc3ccccc3c2=O)n1	HPGD block 1.41µM, ALDH1A1 inh 3.55µM, KDM4E inh 10µM
CC(C)C[C@@H](NC(=O)OCC1c2ccccc2-c2ccccc21)C(=O)O	ALDH1A1 inh 12.6µM (no result: PNC inhibitor)
c1cc2c(cc1C1=NNC(=NC3CC3)SC1)OCCO2	ALDH1A1 inh 10µM, KDM4E inh inconclusive (no result: HPGD block, PNC inhibitor)
COc1ccc(CCCC(=O)NCc2ccccc2)cc1C	HPGD block 16µM
CCOC(=O)c1ccc(N/C(=N\S(=O)(=O)c2ccc(F)cc2F)c2ccccc2)cc1	none
CN1CCN(c2nc(-c3ccccc3C(F)(F)F)nc3ccccc23)CC1	none (no result: HPGD block, KDM4E inh, PNC inhibitor)
COC(=O)c1cn(NC(=O)/C=C/c2ccc(OC)c(OC)c2)c(=O)c2ccccc12	HPGD block inconclusive, ALDH1A1 inh inconclusive
Cc1ccc(C(=O)Cn2c(-c3ccccc3)noc2=O)cc1	none (no result: HPGD block, PNC inhibitor)
COc1ccc(C(=O)C2CCCN(C(=O)c3cccnc3SC)C2)c(C)c1 (stereo not given)	none (no result: HPGD block, PNC inhibitor)
COCCOC(=O)c1cc(C(=O)c2cc(F)ccc2O)coc1=N	HPGD block inconclusive, ALDH1A1 inh inconclusive, KDM4E inh inconclusive
COC(=O)C1CCN(S(C)(=O)=O)CC1	PNC inhibitor -100
O=C(NCc1cccc(F)c1)c1noc2c1CCCC2	HPGD block 20µM, ALDH1A1 inh inconclusive, PNC inhibitor inconclusive
COc1ccc(C2OC(=O)CC2C(=O)NCc2ccc(Cl)cc2)cc1OC (stereo not given)	none (no result: HPGD block, PNC inhibitor)
CCCn1c(N2CCN(CC(=O)c3c[nH]c4ccccc34)CC2)nc2c1c(=O)[nH]c(=O)n2C	ALDH1A1 inh 12.6µM
Cc1cc2c(cc1Cl)C(c1ccccc1C)CC(=O)O2 (stereo not given)	ALDH1A1 inh inconclusive (no result: KDM4E inh, PNC inhibitor)
CCOC(=O)c1c(-c2ccc(C)o2)csc1NC(=O)CSc1nnnn1-c1ccccc1	HPGD block 11µM, ALDH1A1 inh 1.6µM
CSc1cccc(NC(=O)Cn2cccc2)c1	HPGD block 14.1µM, ALDH1A1 inh 0.631µM
NC1=NC2(CCCCC2)N=C(Nc2ccc(Br)cc2)N1	none
COc1ccccc1-c1nccc(NCc2cnc(C)cn2)n1	KDM4E inh inconclusive (no result: PNC inhibitor)
CC(C)(C)c1ccc(S(=O)(=O)Nc2ccc3c(c2)COC3=O)cc1	ALDH1A1 inh 4.5µM (no result: HPGD block, PNC inhibitor)
COc1ccc(S(=O)(=O)n2nc(-c3ccc(Cl)cc3)cc2N)cc1	none (no result: HPGD block, ALDH1A1 inh, PNC inhibitor)
O=c1c2cc(Cl)ccc2[nH]c(=S)n1Cc1ccco1	ALDH1A1 inh 11µM
Cc1cccc(Cn2cnc3c(nnn3Cc3ccc(F)cc3)c2=O)c1	HPGD block 14µM
COc1ccc(OC)c(NS(=O)(=O)c2ccc3c(c2)n(C)c(=O)n3C)c1	none
Cn1c(=O)c2[nH]c(/N=N\N3CCN(CCO)CC3)nc2n(C)c1=O	none (no result: KDM4E inh, PNC inhibitor)
O=C1CSC(=S)N1/N=C/c1ccc(O)c(O)c1O	KDM4E inh 2.2µM (no result: HPGD block, ALDH1A1 inh, PNC inhibitor)
Cc1ccc(S(=O)(=O)Nc2cc(C(=O)NCCN3CCCC3)ccc2N2CCCCC2)cc1	ALDH1A1 inh inconclusive
COc1ccc(CNC(=O)COC(=O)CC2CCCC2)cc1	ALDH1A1 inh 7.9µM
CCN(N=Nc1cccc([N+](=O)[O-])c1)c1cccc([N+](=O)[O-])c1	ALDH1A1 inh inconclusive
COc1ccc(-c2nnc3sc(CN4C(=O)c5ccccc5C4=O)nn23)cc1	ALDH1A1 inh inconclusive
CCOC(=O)c1cc(C#N)c(Nc2ccccc2OC)nc1C(F)(F)F	ALDH1A1 inh inconclusive (no result: HPGD block, PNC inhibitor)
COc1ccc(OCCC(=O)OCC(=O)NC2CCCCCCC2)cc1	ALDH1A1 inh 16µM (no result: HPGD block, PNC inhibitor)
CCCCOC(=O)c1ccc(NC(=O)CSCc2n[nH]c(=O)[nH]2)cc1	ALDH1A1 inh 12.6µM
CCOC(=O)Cn1nnnc1CN(Cc1cccs1)Cc1cc2cc(C)cc(C)c2[nH]c1=O	HPGD block inconclusive, ALDH1A1 inh inconclusive, KDM4E inh inconclusive
CCC(C)(C)n1nnnc1C(c1cc2ccc(C)cc2[nH]c1=O)N(Cc1cccnc1)Cc1ccco1 (stereo not given)	ALDH1A1 inh inconclusive, KDM4E inh inconclusive
COc1ccc(F)cc1C(=O)C1CCCN(C(=O)C2=C(C)OCCO2)C1 (stereo not given)	none (no result: HPGD block, PNC inhibitor)
Cn1cc(-c2nc3cncnc3n(C3CC3)c2=O)c2ccccc21	none (no result: HPGD block, KDM4E inh, PNC inhibitor)
CCCCOc1ccc(C(O)(CCC)CCN2CCOCC2)cc1 (stereo not given)	ALDH1A1 inh 5.6µM
